IL-1B inflam inh = qHTS for Inhibitors of Inflammasome Signaling: IL-1-beta AlphaLISA Primary Screen; THP-1 LPS/ATP IL-1B secretion, AlphaLISA, 16 h; hits give low values; activity change, % at 57.5 µM; 360,000 compounds, 4.7% hits; AID 743279, 2014; in the data active means activity change below about -50%; inconclusive means mostly about -30% to -49%
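Secreted IL-1B measured by AlphaLISA bead assay after 16 h compound exposure of THP-1 cells; compounds (final up to 57.5 uM) added 1 h before LPS (250 ng/mL) and ATP (1.25 mM) stimulation; lower signal means less secretion.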
HT1080 IDH1KD tx = qHTS for induction of synthetic lethality in tumor cells producing 2HG: qHTS for the HT-1080-IDH1KD cell line. HT-1080 IDH1 knockdown viability, ATP luminescence, 48 h. Potency, µM (titrated, usually from 46.1 µM), for inactives: at the highest dose activity, negative = toxicity, usual class: cytotoxic. 360,000 compounds, 2% hits. AID 686971, 2013;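 further: potency means the concentration at half of the fitted maximal effect; 0% = DMSO wells and -100% = cell-free medium wells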
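% activity derives from luminescence (CellTiter-Glo), normalised to DMSO and no-cell wells. HT-1080-IDH1KD cells, 750/well, had 48 h compound exposure at 37 °C.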
DT40 TDP1 no CPT = qHTS for Inhibitors of human tyrosyl-DNA phosphodiesterase 1 (TDP1): qHTS in cells in absence of CPT | Potency, µM (top dose mostly 46.2 µM), for the others: at the highest dose activity change, negative = growth inhibition, usual class: inhibitors | DT40 Tdp1-/- hTDP1 cells, no CPT, ATP luminescence, 48 h | 420,000 compounds, 15% hits | AID 686978, 2013; further: potency means the concentration at half of the fitted maximal effect; nearly all actives have a fitted effect of over 55% in size
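Readout: luminescence from CellTiter-Glo after 30 min in the dark at RT. Cells: DT40 Tdp1-/- with stable hTDP1, 400/well. Exposure: compounds alone, ≥48 hr, 37 °C.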
TDP1 cell CPT = qHTS for Inhibitors of human tyrosyl-DNA phosphodiesterase 1 (TDP1): qHTS in cells in presence of CPT | chicken DT40 Tdp1-/-;hTDP1 cells + 20 nM CPT, ATP luminescence, 48 h | Potency, µM (titrated, usually from 46.2 µM), for inactives: top-dose activity change, negative = growth inhibition, hits mostly inhibitors | 420,000 compounds, 12% hits | AID 686979, 2013; further: potency means the concentration at half of the fitted maximal effect; nearly all actives have a fitted effect of over 55% in size
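Chicken DT40 Tdp1-/- cells complemented with human TDP1, 400 cells/well, exposed to compounds plus 20 nM camptothecin for at least 48 h at 37 C; viability read as ATP content by CellTiter-Glo luminescence.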
HT1080NT lethal = qHTS for induction of synthetic lethality in tumor cells producing 2HG: qHTS for the HT-1080-NT fibrosarcoma cell line; HT-1080-NT fibrosarcoma viability, CellTiter-Glo ATP luminescence, 48 h; Potency, µM (top dose mostly 46.1 µM), for inactives: top-dose activity, negative = less viability, usual class: cytotoxic; 360,000 compounds, 1.6% hits; AID 686970, 2013;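 further: NT is the 2HG producing partner of a matched IDH1 knockdown line; potency means the concentration at half of the fitted maximal effect; 0% = DMSO-treated cells and -100% = media-only wells without cells; nearly all actives have a fitted effect of over 55% in size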
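Compounds were tested in concentration-response format on HT-1080-NT cells for 48 hours at 37 degrees C. Cell viability came from CellTiter-Glo luminescence; curves were classified by r2, response magnitude and activity.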
Active calls of the source: *; ? = inconclusive; nt = no result shown; [ ] = remark or other dose. The list is not random: actives were taken first. Their share in the collection is about 19%. Unless noted, the call rests on the fitted dose curve; in most records, active means well fitted curve in the direction sought with a large enough effect; inconclusive means small, poorly fitted or top-dose-only effect, or another doubt; inactive means no such curve, though single readings can be large; an effect the other way counts as inactive or inconclusive. Unless noted, on the % scale 0 is the no-effect control and ±100 the full control effect.

SMILES	IL-1B inflam inh	HT1080 IDH1KD tx	DT40 TDP1 no CPT	TDP1 cell CPT	HT1080NT lethal
C=CCOn1c(=O)c(-c2ccc(OC)c(OC)c2)[n+]([O-])c2ccccc21	5	6%	?	?	10%
O=S(=O)(c1ccccc1)c1nc(-c2cccc(Cl)c2)oc1N1CCOCC1	-19	-5%	18µM*	?	-3%
COc1ccc(NC(=O)COc2ccc(S(=O)(=O)NC3CCCCC3)cc2)cc1OC	nt	nt	21µM*	?	nt
CC(C)CC(NC(N)=O)C(=O)OCC(=O)Nc1ccc(OC(F)F)cc1 (stereo unspecified)	-14	13%	?	23µM*	5%
O=C(COc1ccc2c3c(c(=O)oc2c1)CCC3)N1CCN(c2ccc(F)cc2)CC1	64	-5%	-8%	?	5%
CC1(C(=O)NCc2cccs2)CCN1C(=O)Cc1cccc2ccccc12 (stereo unspecified)	-4	0%	16µM*	29µM*	-4%
COc1cc(/C=N/n2c(C)nc3ccccc3c2=O)ccc1O	-25	-4%	-3%	-15%	2%
COc1ccc(/C(C)=N/OCC(=O)N2CC3(C)CC2CC(C)(C)C3)cc1 (stereo unspecified)	-78*	-8%	?	?	-6%
CN(C)c1nnnn1-c1ccc(OC(F)(F)F)cc1	0	0%	-10%	-1%	5%
O=C(Nc1nc(-c2cc(F)ccc2F)cs1)C1=NN(c2ccccc2)C(=O)CC1	67	-1%	?	?	-2%
CC(=O)CC(=O)Nc1ccc(Nc2ccccc2)cc1	-27	20%	?	?	8%
COc1ccc(-c2csc3nc(-c4ccc(F)cc4)oc(=O)c23)cc1OC	nt	nt	8%	?	nt
Cc1c(C(=O)NCc2ccc3c(c2)OCO3)sc2nc(-c3ccc(F)cc3)cn12	-17	2%	16µM*	?	0%
COc1ccc(OC)c(CNc2ncc(-c3cccc([N+](=O)[O-])c3)n2C)c1	?	-2%	?	16µM*	-4%
COc1ccc(C2=NS(=O)(=O)N(C)C(C(=O)NC3CCCC3)=C2)cc1OC	-23	8%	?	?	-2%
C[C@H](CO)N1C[C@H](C)[C@@H](CN(C)S(=O)(=O)c2cccs2)Oc2ccc(NC(=O)NC3CCCCC3)cc2C1=O	-26	2%	?	?	-1%
Cc1ccc(C(=O)C[n+]2cccc3cc(C)ccc32)cc1	-8	-14%	15µM*	12µM*	-16%
CNC(=O)Nc1ccccc1F	-3	-9%	-6%	-4%	0%
NC(=O)CSc1oc(-c2ccco2)nc1S(=O)(=O)c1ccc(Br)cc1	?	1%	-20%	0%	7%
Clc1ccc(CCNC(c2ccc(Cl)cc2)c2nnc(-c3ccccc3)o2)cc1 (stereo unspecified)	nt	nt	23µM*	?	nt
CCOCCCNC(=O)/C(C#N)=C/c1cc(Br)c(O)c(Br)c1	?	2.1µM*	1.6µM*	4.1µM*	2.3µM*
CC(C)CCNC(=O)c1cccc(S(=O)(=O)N2CCc3ccccc32)c1	16	-26%	?	15µM*	-4%
O=[N+]([O-])c1ccc(S(=O)(=O)c2cccc(C(F)(F)F)c2)nc1	-102*	7.3µM*	0.65µM*	2.6µM*	10µM*
CCNc1ncc2nc(-c3ccc(Cl)cc3)c(=O)n(-c3ccccc3)c2n1	nt	nt	-7%	-4%	nt
CCOc1ccc(NC(=O)CCC(=O)Nc2nnc(CC)s2)cc1	16	2%	-1%	3%	21%
SMILES	IL-1B inflam inh	HT1080 IDH1KD tx	DT40 TDP1 no CPT	TDP1 cell CPT	HT1080NT lethal
COc1ccc(CCNc2nc3ccccc3n3nnnc23)cc1OC	32	11%	-29%	-22%	20%
COc1ccc(NC(=O)C2CCC(CNS(=O)(=O)c3ccc(Br)s3)CC2)c(OC)c1 (stereo unspecified)	nt	nt	?	18µM*	nt
COc1ccccc1N1CCN(C(=O)/C=C/c2ccc(C)cc2)CC1	8	7%	13µM*	?	5%
O=C(c1ccc(O)cc1)c1ccc(C(=O)c2ccc(O)cc2)cc1	0	-6%	?	-28%	-2%
COc1cccc(CN2CCNC(=O)C2CC(=O)N(Cc2cnn(C)c2)C(C)C)c1 (stereo unspecified)	4	-3%	-14%	11%	-1%
Cc1ccc(NC(=O)c2ccc(S(=O)(=O)N3CCCCC3)cc2)nc1	1	5%	-13%	?	-1%
CC(=O)c1ccc(N2CCN(c3ncnc4onc(C)c34)CC2)cc1	nt	nt	5.8µM*	4.1µM*	nt
O=C(NCC1CCCO1)C(Cc1ccccc1)N1C(=O)C2C3C=CC(C4CC34)C2C1=O (stereo unspecified)	-2	-3%	?	?	9%
Cc1ccc(S(=O)(=O)Nc2cccc3c2CCCC3)cc1	0	6%	-25%	-5%	5%
Cc1ccc(-c2noc(N=O)c2NO)cc1	-96*	?	23µM*	21µM*	?
CCCCOc1ccc(N2CC(C(=O)NCc3ccco3)CC2=O)cc1 (stereo unspecified)	36	4%	-16%	7%	6%
O=C(COc1ccc(F)cc1)NCCCn1ccnc1	17	-2%	0%	19%	11%
Cc1nnc(NC(=O)c2ccc(S(=O)(=O)N3CCCCCC3)cc2)o1	-4	-23%	?	-23%	-10%
CCOC(=O)CSc1nc2ccc(NC(=O)CSc3nnnn3Cc3ccccc3)cc2s1	24	-8%	-13%	-14%	-6%
CC[C@@]1(C(=O)OC)N[C@H](CN(C)C(=O)C2CCCCC2)[C@@H]2C(=O)N(Cc3ccccc3)C(=O)[C@@H]21	-5	13%	-1%	1%	3%
Cc1ccc(Nc2nc(-c3sc(N)nc3C)cs2)cc1	-20	0%	?	-76%	-4%

Assay outcomes (PubChem BioAssay)
